# The sample as a whole holds a higher share of hits than the screen did.
# Pf Dd2 growth – inhibitors of Plasmodium falciparum Dd2 growth; Potency, µM (top dose mostly 28.9 µM), inactives show at the highest dose activity, negative = inhibition, actives largely listed as inhibitors; P. falciparum Dd2 growth, SYBR Green, 72 h; 120,000 compounds, 4.3% hits; AID 1347417; active = well fitted inhibition curve with a large enough effect;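 note: plate controls were DMSO vehicle for no effect and reference drug for full effect; nearly all actives have a fitted effect of over 65% in size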
#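 Readout: SYBR Green fluorescence, 485 nm excitation, 535 nm emission, after ~16 h lysis at 37C. Before that, Dd2-infected red cells (2.5% hematocrit) grew 72 h with compound, 29 uM top final concentration.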
# Starred values were filed as active, the others as inactive; i = inactive; ! = not confirmed by another sample; [ ] = another dose, or the depositor's remark. Potency is the fitted concentration of half-maximal effect.
SMILES,Pf Dd2 growth
O=S(=O)(c1cccs1)N1CCOC(Cc2cccc(F)c2)C1 (centres undefined),i
O=S(=O)(Nc1ccc(Br)cc1F)c1ccc2nc(-c3ccccc3)[nH]c2c1,3%
CCC1CCCCN1CCCNC(=O)c1ccc2c(c1)N(Cc1cccc(C)c1)C(=O)c1ccccc1S2(=O)=O (centres undefined),4µM*
O=C(NC1CCN(Cc2ccccc2)CC1)c1cc2c(s1)CN(C1CCCC1)C2,7.1µM*
CCOC(=O)c1ccc(NC(=O)CSc2nnc3c4ccccc4n(CC)c3n2)cc1,7%
CN1CCC(Cn2ccc3c(N4CCOCC4)nc(-c4ccc5cn[nH]c5c4)cc32)CC1,3.5µM*
CCc1nnc2ccc(NCC3CCCO3)nn12 (centres undefined),-9%
COc1cccc(CN2C(=O)C3(SCC(=O)N3c3ccc(F)cc3)c3ccccc32)c1 (centres undefined),i
Cc1cn2nc(C(=O)Nc3ccc(N(C)C)cc3)cc2c(N(C)Cc2ccccc2)n1,0.79µM*
CCN(Cc1cnn(CC)c1)C(=O)C1CCN(C(=O)N2CC3CC(C2)[C@H]2CCCC(=O)N2C3)CC1 (some centres undefined),-22%
Cc1nn(CC(=O)NC2CCCCC2)c(=O)c2nc(C(C)C)sc12,i
Cn1nc(C(=O)Nc2ccc(F)c(Cl)c2)c2c1-c1ccccc1S(=O)(=O)C2,8.9µM*
COC(=O)[C@@H]1Cc2c([nH]c3ccccc23)[C@H]2C[C@@H](NCc3cccnc3)C[C@@H](c3ccccc3)N21,-23%
Cc1cccc(CN2C(=O)c3ccccc3S(=O)(=O)c3ccc(C(=O)NC4CCCCC4)cc32)c1,-4%
COCCNc1ncc(-c2ccsc2)c2c1OCC2,17%[44.1 µM]
Cn1nccc1OCc1cn2c(=O)n(C)cc(-c3cccc(OC(F)(F)F)c3)c2n1,-13%[44.1 µM]
Cc1noc(C)c1C(=O)NC1CCc2nnc(C)n2CC1 (centres undefined),28%
COc1ccccc1NC(=O)NCc1cccn1Cc1ccccc1,0%
COc1cccc(CC(=O)N2CCCC3(C2)NC(=O)N(Cc2ccccc2)C3=O)c1 (centres undefined),-25%
O=C(CN1Cc2nc(-c3cc4ccccc4o3)ccc2OCC1=O)N1CCCC1,-19%[44.1 µM]
CCOC(=O)C1CCN(C(=O)C2COC3(CCC(C)CC3)N2C(=O)c2cccc(F)c2)CC1 (centres undefined),-11%
CCCc1cc(C(=O)N2CCCC3(CCC(=O)N(CCOC)C3)C2)cs1 (centres undefined),2%
COc1ccc(NC(=O)O[C@@H]2CO[C@H]3[C@@H]2OC[C@@H]3NS(=O)(=O)c2ccccc2C#N)cc1,i
CCc1cccc(NC(=O)N(C)CC2CCOCC2)c1,-17%
CCCS(=O)(=O)N1CCCN(C(=O)C2CC2)C(c2ccccc2)CC(=O)NCC1 (centres undefined),1%
SMILES,Pf Dd2 growth
c1cc(-c2noc([C@@H]3CCCN3Cc3ncc[nH]3)n2)cc(N2CCOCC2)n1,13%[44.1 µM]
CCOC(=O)c1sc(N2C(=O)c3oc4cc(C)c(C)cc4c(=O)c3C2c2cccc(O)c2)nc1C (centres undefined),-4%
Cc1ccc(C)c(NC(=O)Cn2c(=O)n(Cc3ccc4c(c3)OCO4)c(=O)c3ccc(C(=O)NC4CCCCC4)cc32)c1,i
O=c1cc(CN2CCCCC2c2ccccn2)[nH]c2ccc(F)cc12 (centres undefined),-10%
CCc1cccc2c(C(CC(=O)N3CCCC3)c3cccc([N+](=O)[O-])c3)c[nH]c12 (centres undefined),7.9µM*
CCN(CC)C(=O)C(NC(=O)c1ccc(OC)cc1)C1CCN(C(C)=O)CC1 (centres undefined),11%
CCC(C(=O)Nc1cc(-c2nc3cccnc3s2)ccc1C)c1ccccc1 (centres undefined),10µM*
c1ccc(CN2CCNc3cc(-c4ccncc4)ncc3C2)cc1,-26%[44.1 µM]
O=C1NC2(CCN(C(=O)c3ccccn3)CC2)COc2ccccc21,i
O=C(Cc1c[nH]c2ncc(-c3cccnc3)cc12)NC1CCC1,i
CCc1ccc(-c2cn3c(n2)sc2cc(C(=O)NCCCc4ccccc4)ccc23)cc1,i
CN1C(=O)C(CC(=O)NCc2cccnc2-n2ccnc2)N(C)C1=O (centres undefined),14%
CN(Cc1nc(C2CC2)no1)C(=O)c1cccc(CC2CCNCC2)c1,-7%
Cc1ccc(CN2CC(C(=O)N3CCc4c(nc5cc(-c6ccccc6)[nH]n5c4=O)C3)CC2=O)cc1 (centres undefined),39%[5.79 µM]
COCCCNC(=O)c1ccc(Cn2c(SCc3ccc(F)cc3)nc3cccnc32)cc1,-22%
O=C1NC(=NC2CCCCC2)C2(CCN(Cc3cccnc3)CC2)N1c1cc(F)cc(F)c1,43%
COc1ccc(-c2nnc([C@H]3CCN(C(=O)c4ccc(OC)c(OC)c4)C3)o2)cc1,i
COCc1cn(C[C@H]2C[C@@H](NC(C)=O)[C@H](O)[C@@H]2O)nn1,-8%[44.1 µM]
CN1CCC(C(=O)N2Cc3ccccc3CC3(CCCN(Cc4cccnc4)C3)C2)CC1 (centres undefined),8.9µM*
CN1CCCCCC(O)c2cc(C(=O)Nc3cccc(OC(F)(F)F)c3)ccc21 (centres undefined),14µM*
CCOC(=O)C1(C/C=C/c2ccccc2)CCCNC1 (centres undefined),4µM*
O=C(Nc1ccc2ncnc(N3CCCCC3)c2c1)c1cc(F)ccc1F,i
COc1ccccc1CN1CCC2(CCCN(C3CCOCC3)C2=O)C1 (centres undefined),-12%
Cc1cccc(N(C)C(=O)C(Cc2ccccc2)NS(=O)(=O)c2cccc3nsnc23)c1 (centres undefined),7%
COc1ccccc1Cc1nc(C2CC(=O)N(c3ccc(F)c(Cl)c3)C2)no1 (centres undefined),37%
SMILES,Pf Dd2 growth
CCC(=O)N1Cc2ccccc2CC2(CCCN(Cc3ccncc3)C2)C1 (centres undefined),-6%
C[C@]1(CO)[C@H]2Cc3sc(NC(=O)c4c(F)cccc4F)nc3[C@@H](CC(=O)NC3CCCC3)[C@]2(C)CC[C@H]1O,5µM*
COc1cc2c(cc1OCC1CC1)NC(=O)C21CCN(c2nc(C)cnc2C)CC1,-15%[44.1 µM]
COc1cccc(-c2noc(-c3ccc(NCCn4cccn4)nc3)n2)c1OC,13µM*
COc1ccc2[nH]cc(CCNC(=O)Nc3cccc(F)c3)c2c1,4%
O=C1NC2(CCCN(Cc3ccc(C(F)(F)F)cc3)C2)COc2ccccc21 (centres undefined),11µM*!
COc1cc(Cl)ccc1OCc1nc2c(n1Cc1ccccc1)C(=O)N(Cc1ccccc1C#N)CCN2,-9%
Cn1cnc2cc(-c3ccc(F)cc3)cc(C(=O)NCc3cccnc3)c21,11%[44.1 µM]
O=c1[nH]nc2n1CCN(C1CCSCC1)CC2,i
COCc1cc(C[C@@H]2C[C@H](NC3CCN(C(C)=O)CC3)C2(C)C)no1,-16%[44.1 µM]
Cc1ccc(C(=O)N2CCC(CCC(=O)NC3CC3)CC2)cc1,-1%
Cc1cc(CN2CCC3(CC2)CC(=O)c2ccc(Cl)cc2O3)no1,i

# High-throughput results from PubChem.
